SENP7 block – inhibitors of human SENP7 protease; Q9BQF6; recombinant SENP7, Z-RLRGG-aminoluciferin luminescence, 40 min; inhibition, % at 5 µM; actives 1.5% (n = 330,000); AID 434973;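 active = inhibition above about 50% at the single test dose, limit read from the data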
LGR2 antag – inhibitors of bursicon-induced Drosophila LGR2 receptor cAMP signaling. actives 0.35% (n = 380,000). HEK293 LGR2, CRE-luciferase, bursicon-stimulated, 4 h. AID 720647. inhibition, % at 9.99 µM;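 active = drop in luminescence signal, shown as inhibition above about 50% in the replicate tests, limit read from the data, passing the limit was not always enough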;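 also: agonist challenge used bursicon conditioned medium at about half maximal strength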
HSP90 refold inh – HSP90 refolding inhibition in rabbit reticulocyte lysate | luciferase refolding luminescence, 3 h | inhibition, % at 5.6 µM | actives 0.91% (n = 290,000) | AID 1789;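 active = inhibition above the screen-wide mean plus 3 SD, computed separately per campaign, cut at about 16% in these data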;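 also: inhibitors lower the luminescence because luciferase stays unfolded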
SENP6 block – SENP6 protease inhibition; Q9GZR1; Recombinant SENP6 catalytic domain, aminoluciferin luminescence; inhibition, % at 10 µM; actives 1.8% (n = 330,000); AID 2599;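 active = inhibition above about 50% at the single tested dose, limit read from the data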
SENP8 block-1 – blocks the human protease SENP8 | purified SENP8, Z-RLRGG-aminoluciferin cleavage, luminescence | actives 1.2% (n = 330,000) | Q96LD8 | inhibition, % at 10 µM; in the data active = inhibition above about 50%
Target sequence (Q96LD8 whole entry, looked up): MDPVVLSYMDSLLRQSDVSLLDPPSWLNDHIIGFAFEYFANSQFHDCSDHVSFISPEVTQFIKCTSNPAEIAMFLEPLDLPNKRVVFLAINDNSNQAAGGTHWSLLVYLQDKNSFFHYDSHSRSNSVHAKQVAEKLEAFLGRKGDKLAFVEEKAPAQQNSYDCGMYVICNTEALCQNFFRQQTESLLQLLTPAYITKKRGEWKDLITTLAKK
SENP8 block-2 – inhibitors of human SENP8 protease | Q96LD8 | recombinant SENP8, Nedd8 substrate fluorescence | inhibition, % at 20 µM | actives 0.64% (n = 360,000) | AID 602440; in the data active = inhibition mostly above about 40%, no sharp cut-off; inactive = mostly below about 27%
SENP8 confirm – confirmation of human SENP8 protease inhibitors; actives 40% (n = 6,200); AID 488912; inhibition, % at 12.5 µM; shares compounds with SENP7 block; Recombinant SENP8, Z-RLRGG-aminoluciferin luminescence, 60 min;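 active = mean inhibition across replicates above about 50%, limit read from the data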
SENP6 confirm – confirmation of human SENP6 protease inhibitors | recombinant SENP6, Z-RLRGG-aminoluciferin luminescence | shares compounds with SENP7 block | actives 58% (n = 6,200) | AID 488915 | inhibition, % at 12.5 µM
SENP7 conf – human SENP7 inhibition, confirmed | recombinant SENP7, Z-RLRGG-aminoluciferin luminescence, 40 min | inhibition, % at 12.5 µM | actives 69% (n = 6,200) | shares compounds with SENP7 block | AID 488917
Casp3 SENP sel – selectivity test for SENP inhibitors: human caspase-3 inhibition; shares compounds with SENP7 block; purified caspase-3, Z-DEVD-aminoluciferin luminescence, 60 min; inhibition, % at 12.5 µM; actives 60% (n = 6,200);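 active = mean inhibition above about 50%, limit read from the data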
Target sequence (P42574 28-227 limits assumed): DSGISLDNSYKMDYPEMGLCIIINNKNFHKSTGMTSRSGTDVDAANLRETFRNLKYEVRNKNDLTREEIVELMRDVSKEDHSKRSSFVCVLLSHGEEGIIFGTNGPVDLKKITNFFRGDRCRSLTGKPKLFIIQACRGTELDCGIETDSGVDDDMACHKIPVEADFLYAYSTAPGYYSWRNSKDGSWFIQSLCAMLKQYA
SENP luc ctr – luminescence interference (SENP counter-screen). shares compounds with SENP7 block. Pre-incubated SENP8/Z-RLRGG-aminoluciferin, luciferase luminescence interference. inhibition, % at 12.5 µM. actives 39% (n = 6,200). AID 488919;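 active = mean inhibition above about 50% when retested at one dose, limit read from the data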
Large screens that a line does not name were inactive (follow-up assays come after a bar, where shown). This is a sample that favours compounds with a hit; in the whole collection about 2.3% have one here.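 The calls were made as follows, unless noted: active = mean inhibition above about 50% in the one-dose retest (limit read from the data); inactive = the rest.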

CCOC(=O)c1c(C)oc2ccc(NS(=O)(=O)c3cccs3)cc12	SENP7 block 77 | SENP8 confirm inactive | SENP6 confirm inactive | SENP7 conf inactive | Casp3 SENP sel inactive | SENP luc ctr inactive
N/C(=N\OC(=O)CCCc1ccccc1)c1ccccc1	none
COc1ccc(/C(N)=N/OC(=O)c2ccc3c(c2)OCO3)cc1OC	SENP7 block 84.1, SENP6 block 82.9, SENP8 block-1 75.4 | SENP8 confirm inactive | SENP6 confirm inactive | SENP7 conf inactive | Casp3 SENP sel inactive | SENP luc ctr inactive
C[C@@H]1CN([C@H](C)CO)C(=O)c2cc(NC(=O)Cc3ccccc3)ccc2O[C@@H](C)CCCCO[C@H]1CN(C)S(C)(=O)=O	none (no result: SENP7 block, HSP90 refold inh, SENP6 block, SENP8 block-1, SENP8 block-2)
C[C@@H]1CN([C@H](C)CO)C(=O)Cc2cc(NC(=O)CCN3CCOCC3)ccc2O[C@@H]1CN(C)S(=O)(=O)c1ccc(F)cc1	none (no result: SENP7 block, HSP90 refold inh, SENP6 block, SENP8 block-1, SENP8 block-2)
COc1ccc(-c2nc(-c3ccc(Br)o3)no2)cc1OC	none (no result: LGR2 antag)
Cc1cccc(N=Nc2ccc(O)c3ncccc23)c1	SENP6 block 69 | SENP8 confirm inactive | SENP6 confirm inactive | SENP7 conf inactive | Casp3 SENP sel inactive | SENP luc ctr inactive
CC(=O)Oc1ccc2cc(-c3ccccc3)c(=O)oc2c1	SENP7 block 84.5, SENP6 block 93.1, SENP8 block-1 85.6 | SENP8 confirm inactive | SENP6 confirm inactive | SENP7 conf 50.2 | Casp3 SENP sel inactive | SENP luc ctr inactive
CSCCC(NC(=O)OC(C)(C)C)C(=O)Oc1ccc2c(=O)c(-c3ccc4c(c3)OCCO4)coc2c1 (stereo not drawn)	SENP6 block 61.8 (no result: LGR2 antag) | SENP8 confirm inactive | SENP6 confirm inactive | SENP7 conf 57.6 | Casp3 SENP sel 76.0 | SENP luc ctr inactive
CCc1ccc(NC(=O)c2n[nH]c(=O)c3ccccc23)cc1	none
Cn1c(SCc2ccccc2F)nc2cccnc21	SENP6 block 60.4 (no result: LGR2 antag) | SENP8 confirm 53.5 | SENP6 confirm 50.7 | SENP7 conf 80.9 | Casp3 SENP sel 63.5 | SENP luc ctr 57.4
O=C(c1ccccn1)N1CC2(C1)[C@H](c1ccccc1)[C@H](CO)N2Cc1ccc(Cl)cc1	none (no result: SENP7 block, HSP90 refold inh, SENP6 block, SENP8 block-1, SENP8 block-2)
Cc1cc(C(=O)NC(=S)Nc2cccc(NC(=O)C(C)C)c2)ccc1[N+](=O)[O-]	SENP7 block 77.2, SENP6 block 71.1, SENP8 block-1 56.0 | SENP8 confirm inactive | SENP6 confirm 60.8 | SENP7 conf 95.4 | Casp3 SENP sel 77.5 | SENP luc ctr 51.3
CC(O)c1nc2cc([N+](=O)[O-])ccc2n1Cc1ccccc1 (stereo not drawn)	none
N=c1oc2ccccc2cc1C(=O)Nc1cccc(F)c1	SENP7 block 92, SENP6 block 66, SENP8 block-1 56 | SENP8 confirm inactive | SENP6 confirm inactive | SENP7 conf inactive | Casp3 SENP sel 62 | SENP luc ctr inactive
C[C@H](CO)N1C[C@H](C)[C@@H](CN(C)C(=O)NC2CCCC2)Oc2ncc(Br)cc2C1=O	none (no result: SENP7 block, HSP90 refold inh, SENP6 block, SENP8 block-1, SENP8 block-2)
Cc1noc(C)c1NC(=O)NCC[C@H]1CC[C@H](NC(=O)Nc2cccc(F)c2)[C@@H](CO)O1	none (no result: SENP7 block, HSP90 refold inh, SENP6 block, SENP8 block-1, SENP8 block-2)
Cc1noc(C)c1NC(=O)N(C)C[C@H]1Oc2ncc(C#CCN(C)C)cc2C(=O)N([C@H](C)CO)C[C@@H]1C	none (no result: SENP7 block, HSP90 refold inh, SENP6 block, SENP8 block-1, SENP8 block-2)
CCC(=O)Nc1ccc2c(c1)C(=O)N(C)C[C@H](OC)[C@H](C)CN(C(=O)CN(C)C)[C@@H](C)CO2	none (no result: SENP7 block, HSP90 refold inh, SENP6 block, SENP8 block-1, SENP8 block-2)
CCCNC(=O)C[C@@H]1CC[C@@H]2[C@H](COC[C@@H](O)CN2C(=O)c2ccccn2)O1	none (no result: SENP7 block, HSP90 refold inh, SENP6 block, SENP8 block-1, SENP8 block-2)
Cc1cnc(C(=O)Nc2ccc(F)cc2)cn1	SENP7 block 58, SENP6 block 61 (no result: LGR2 antag) | SENP8 confirm inactive | SENP6 confirm inactive | SENP7 conf 74 | Casp3 SENP sel 81 | SENP luc ctr inactive
COc1ccc2occ(C(=O)c3ccccc3)c2c1	none
N/C(=N\OC(=O)c1ccco1)c1ccccn1	SENP7 block 78, SENP6 block 76 | SENP8 confirm 62 | SENP6 confirm 62 | SENP7 conf 91 | Casp3 SENP sel 92 | SENP luc ctr 76
Cc1ccc(C2CC(c3ccccc3)=NN2c2ccccc2)o1 (stereo not drawn)	SENP7 block 55.4 | SENP8 confirm inactive | SENP6 confirm inactive | SENP7 conf inactive | Casp3 SENP sel inactive | SENP luc ctr inactive
CC(C)NC(=O)CN1C(=O)c2ccccc2S1(=O)=O	none
COC(=O)c1ccc(OC(=O)/C=C/c2ccco2)cc1	SENP7 block 77, SENP6 block 83, SENP8 block-1 78 | SENP8 confirm 84 | SENP6 confirm 86 | SENP7 conf 73 | Casp3 SENP sel 74 | SENP luc ctr inactive
Cc1cccc(/C(N)=N/OC(=O)c2ccco2)c1	SENP7 block 91, LGR2 antag inconclusive, SENP6 block 92, SENP8 block-1 84 | SENP8 confirm 91 | SENP6 confirm 92 | SENP7 conf 101 | Casp3 SENP sel 94 | SENP luc ctr 86
Cc1occc1C(=O)O/N=C(\N)c1ccc(Cl)cc1	SENP7 block 61, SENP6 block 53 | SENP8 confirm inactive | SENP6 confirm inactive | SENP7 conf 74 | Casp3 SENP sel 69 | SENP luc ctr 58
CCN(CC)c1ccc(NC(=O)Nc2ccc(C(C)=O)cc2)cc1	none (no result: LGR2 antag)
CCOC(=O)c1sc(NC(=O)c2ccc3nc[nH]c3c2)nc1C	SENP7 block 75, SENP6 block 81, SENP8 block-1 73 | SENP8 confirm inactive | SENP6 confirm 72 | SENP7 conf inactive | Casp3 SENP sel inactive | SENP luc ctr inactive
Fc1cccc(NC(=S)Nc2cccc3ccccc23)c1	SENP6 block 57 | SENP8 confirm inactive | SENP6 confirm inactive | SENP7 conf inactive | Casp3 SENP sel inactive | SENP luc ctr inactive
O=C(NCc1ccco1)c1cc(-c2ccc3c(c2)OCO3)on1	SENP7 block 53 | SENP8 confirm inactive | SENP6 confirm inactive | SENP7 conf inactive | Casp3 SENP sel inactive | SENP luc ctr inactive
COc1ccccc1N1CCN(c2ccc(-c3ccccc3)nn2)CC1	SENP6 block 94.1, SENP8 block-1 95.4 (no result: LGR2 antag) | SENP8 confirm 78.8 | SENP6 confirm 89.4 | SENP7 conf 98.5 | Casp3 SENP sel 90.0 | SENP luc ctr inactive
C[C@H]1CN([C@@H](C)CO)C(=O)c2cccc(NC(=O)Nc3ccc(C(F)(F)F)cc3)c2O[C@@H]1CN(C)CC1CC1	none (no result: SENP7 block, HSP90 refold inh, SENP6 block, SENP8 block-1, SENP8 block-2)
